According to PubChem BioAssay AID686971 (National Center for Advancing Translational Sciences (NCATS), 2013):
Hit rate of the full screen: of about 360,000 compounds, about 7,500 (2.1%) were called active. Roughly 8% stayed inconclusive and do not appear here. The sample holds actives, similar compounds and a random draw of the others, so the mix is not that of the screen. Some structures have more than one record in an assay (separate samples or runs), and their calls can disagree. Values without a mark were called inactive. The call rests on the fitted dose curve; in most records, active means well fitted cell-killing curve with a large enough effect; inconclusive means small, poorly fitted or top-dose-only effect, or effect the other way, or another doubt; inactive means no such curve, though single readings can be large or run the other way.

assay: qHTS for induction of synthetic lethality in tumor cells producing 2HG: qHTS for the HT-1080-IDH1KD cell line; conditions: HT-1080 IDH1 knockdown viability, ATP luminescence, 48 h; series mostly up to 46.1 µM; activity, negative = toxicity: at the top concentration
Description: Unbiased genomic sequencing for 22 glioma genomes found recurrent mutation of IDH1 on chromosome 2q33, a gene encoding the cytosolic isoform of IIDH1 associated with the tri-carboxylic acid cycle (TCA) that catalyzes the oxidative decarboxylation of isocitrate, yielding alpha-ketoglutarate and CO2 via NADP+ to NADPH conversion. Subsequent studies confirmed the recurrent IDH mutations in up to 70% of secondary gliomas and in 10% of AML cases. In addition, the somatic mutation of cancer-associated IDH1 is a point mutation resulting in various amino-acid substituents at Arginine132 (IDH1 R132), a key residue found in the enzyme's active site that when mutated, results in the loss-of-function in metabolizing isocitrate but confers a gain-of-function to produce the oncometabolite 2-hydroxyglutarate (2HG). This in effect defines IDH1 as an oncogene and provides an extraordinary opportunity to discover chemical probes against mutant IDH1 that may translate into much needed new therapies for glioma and AML patients.
This assay aims to perform a synthetic-lethal screen for chemical probes specific for 2HG-producing tumor cells using matched paired cell lines (1) HT-1080-NT fibrosarcoma cell line that overproduces 2HG and (2) HT-1080-IDH1KD cell line which has IDH1 expression knocked-down. Desirable compounds are toxic to the NT fibrosarcoma cell line but not to the IDH1KD cell line. The data in this AID corresponds to the results of the qHTS against the HT-1080 IDH1KD cell line.
[1] Dang L, Jin S, Su SM. IDH mutations in glioma and acute myeloid leukemia. Trends of Mol Med. 2010; 16(9): 387-97.
[2] Dang L et al. Cancer-associated IDH1 mutations produce 2-hydroxyglutarate. Nature. 2010; 465(7300):966.
Molecular Libraries Probe Production Centers Network [MLPCN]
NIH Chemical Genomics Center [NCGC]
Assay Submitter (PI): Lenny Dang Ph.D., Agios Pharmaceuticals
Suspensions of trypsinized HT-1080-IDH1KD cells were dispensed into white, tissue culture-treated, solid 1536-well plates at 5uL/well (750 cells/well final concentration) in RPMI medium supplemented with 5% FBS. Plates were incubated at 37 degrees C for 2 hours, after which 23 nL of compounds or DMSO were delivered to each well using a pin tool. Plates were then incubated at 37 degrees C for an additional 48 hours. CellTiter-Glo viability reagent (Promega) was dispensed into wells (2.5uL/well) and incubated at room temperature for 10 minutes. The plates were measured on a PerkinElmer ViewLux plate reader for luminescent signal (clear filter, 1 sec exp.). DMSO-treated control wells and media-only (no cells) control wells were used to normalize %Activity of identified toxic compounds; DMSO-treated wells corresponded to 0%Activity (100% viability), while media-only controls were used to normalize 100%Activity (0% viability). To minimize variability between cell lines, both HT-1080-NT and HT-1080-IDH1KD lines were dispensed and treated with identical compound series in single batches.
Concentration-response curves were fitted to the signals arising from the resulting luminescence. The concentration-effect curves were then classified based on curve quality (r2), response magnitude and degree of measured activity, and compounds were subsequently categorized based on their curve class.
Potency means the concentration at half of the fitted maximal effect.

SMILES | Potency | activity, negative = toxicity
CC=C(C)C(=O)OC1CCN2CC=C(COC(=O)C(O)(C(C)OC)C(C)(C)O)C12 (stereo not given) | – | 1.21%
CCOC(=O)[C@]12Cc3ccccc3[C@H]1N(C1CCCCC1)C(=O)c1cc(OC)ccc12 | 3.26 µM (active) | –
COC1C(O)C(C)OC(OC2CCC3(C=O)C(CCC4C3CCC3(C)C(C5=CC(=O)OC5)CCC43O)C2)C1O (stereo not given) | 0.0184 µM (active) | –
CCn1cc(CN2CCCC(C(=O)c3cccc(C(F)(F)F)c3)C2)cn1 (stereo not given) | – | 5.48%
C[C@]12CCCCC1=CC(=O)C1C2CC[C@@]2(C)C1C[C@@H](F)[C@@H]2O (stereo not given in full) | – | -0.58%
CCCCCCCCCCCCn1ccc(=N)cc1 | 1.84 µM (active) | –
COc1ccccc1C1=NCc2nnc(CSC)n2-c2ccc(Cl)cc21 | – | -20.5%
COc1ccc2c(c1O)-c1cccc3c1[C@@H](C2)N(C)CC3 | – | -0.356%
CN1CCN(Cc2ccc(OC(F)(F)F)cc2)CC1 | – | 10.9%
COC(=O)C1=C(c2ccccc2)C[C@@H]2CC[C@H]1N2C(=O)NCc1ccco1 | – | 10.2%
C[C@]12CCC3C(CC[C@H]4C[C@@H](O)CC[C@]34C)C1CC[C@@H]2O (stereo not given in full) | – | -4.31%
C[C@]12CCC3C(CC[C@H]4[C@H](O)[C@H](O)CC[C@]34C)C1CC[C@@H]2O (stereo not given in full) | – | 7.82%
NC(=O)Nc1cccc(C(F)(F)F)c1 | – | 0.786%
CC(=O)NCC1=C(c2ccc3ccccc3c2)C[C@@H]2CC[C@H]1N2Cc1ccco1 | – | 0.901%
CN1C2C=C(N(C(=O)c3ccc(Cl)cc3)c3ccccc3)CC1CC2 (stereo not given) | – | -4% [at 9.24 µM]
CSc1nc2ccc(C)cc2c(=O)n1-c1cccnc1 | – | 0.487%
CC(=O)Nc1ccc(C(=O)C(Cc2ccccc2)N(C)C)cc1 (stereo not given) | – | 2.05%
COc1cccc(OC)c1C(=O)NC(=S)N1C[C@H]2C[C@H](C1)c1cccc(=O)n1C2 | – | 6.67%
CSCCC(c1nnnn1C(C)(C)C)N1CCC(n2c(=O)[nH]c3ccccc32)CC1 (stereo not given) | – | -23.7%
CCN1C(=O)NC(=O)C2(CCCC2)C1=O | – | 0.17%
c1ccc(N2Cc3ccccc3-n3nncc3C2)nc1 | – | -2.59%
CC1C(=O)OC2CCN3CC=C(COC(=O)C(C)(O)C1(C)O)C23 (stereo not given) | – | 6.77%
CNC(=O)O/N=C(\N)Cc1csc2ccccc12 | – | -5.52%
CCCOC(=O)C1C2c3ccccc3C(c3ccccc32)C1C(=O)O (stereo not given) | – | 16.8%
COC(=O)C[C@H]1CC[C@H]2NC[C@@H](O)COC[C@@H]2O1 | – | 22.5%
O=c1c2ccccc2nc(/C=C/c2ccco2)n1-c1ccccc1O | – | -27.3%
O=c1c2ccccc2nc(CBr)n1-c1ccc(Cl)cc1 | – | -6.41%
CC(=O)OC1C2(CC3N4C(=O)C5(CO)SSC4(CC31O)C(=O)N5C)OC(C)C(C)(C)C2=O (stereo not given) | 0.58 µM (active) | –

SMILES | Potency | activity, negative = toxicity
Cc1cc2ccccn2c1C(C[N+](=O)[O-])c1c(F)cccc1Cl (stereo not given) | 10.3 µM (active) | –
Cc1cccc(NC(=O)OC2CN3CCC2CC3)c1 (stereo not given) | – | 5.13%
Oc1cc2c(cc1O)CN(C(=S)NCCc1ccc(Cl)cc1)CCC2 | – | 5.49%
CC1CC=CCC12C(=O)NC(=S)NC2=O (stereo not given) | – | 12.1%
C=CCN1C(=O)C2(C(C(=O)OCC)=C(N)Oc3c2c(=O)oc2ccccc32)c2ccccc21 (stereo not given) | – | 6.5%
CC(C)CN1Cc2cc(N3CCCCC3)ccc2-n2nncc2C1 | – | 0.618%
C[C@]12CCC3C(CC[C@H]4C[C@@H](O)CC[C@]34C)C1C[C@@H](O)[C@H]2O (stereo not given in full) | – | 7.01%
C[C@]12CC[C@H](O)C[C@H]1CC[C@@H]1C2CC[C@]2(C)[C@@H](C3=CC(=O)OC3)[C@@H](O)C[C@]12O (stereo not given in full) | 3.66 µM (active) | –
O=C1NC(=O)C(CCOc2ccccc2)(CCc2ccccc2)C(=O)N1 | – | 3.48%
CCOC(=O)c1cccc(C2=C(CNC(=O)c3ccncc3)[C@H]3CC[C@@H](C2)N3Cc2ccccc2)c1 | – | -5.65%
Cc1cc(C)cc(NC(=S)NC2CC3CCCC(C2)N3Cc2cccs2)c1 (stereo not given) | 12.6 µM (active) | –
Cc1nc2ccccc2c(=O)n1-c1ccc(Cl)cc1Cl | – | -2.58%
CC(=O)C1(O)CCC2C3CCC4=C(Cl)C(=O)CCC4(C)C3CCC21C (stereo not given) | – | -28.9%
CCOC(=O)CNC(=O)N1Cc2cc(N3CCCCC3)ccc2-n2nncc2C1 | – | 15.5%
CCOc1cccc(=NC2CCCCC2)c2c(C)[nH]c(C)c12 | 20.6 µM (active) | –
CC(C)n1c(=O)c(C=Nc2ccc(Br)cc2)c(O)n(Cc2ccco2)c1=O | – | -19.8%
CCN1CC2C3CCC(C)(O3)C2C1 (stereo not given) | – | 13%
CC1CCCN1CCC(C(N)=O)(c1ccccc1)c1ccccc1 (stereo not given) | – | -8.22%
O=C1C2(Cl)C3(Cl)C4(Cl)C(Cl)(Cl)C5(Cl)C3(Cl)C1(Cl)C5(Cl)C24Cl (stereo not given) | 16.4 µM (active) | –
CCOC(=O)[C@]12Cc3cc(OC)ccc3[C@H]1N(C(C)C)C(=O)c1ccccc12 | 16.4 µM (active) | –
COC(=O)N1C(c2ccccc2)C1c1ccccc1 (stereo not given) | – | 22.5%
c1cc2c(c(NC3=NCCCS3)c1)CCCC2 | – | -20.4%
CCC(C)(O)C(=O)OC1C(=O)OC2CC3C(C)=CC(=O)C(O)C3(C)C3C4(O)OCC23C1C(C)C4O (stereo not given) | 0.0411 µM (active) | –
Cc1cc(-c2ccc(N)c(C)c2)ccc1N | – | 12.8%
Cc1nc2nc(C)c(CCC(=O)N3CCC4(CC3)OCCO4)c(C)n2n1 | – | 15.2%
COc1ccc(C2C=C(C)Oc3c2c(=O)oc2ccccc32)cc1OC (stereo not given) | – | -5.45%
Cc1ccc(-c2nc3ccccc3c(=O)n2-c2ccc(Br)cn2)cc1 | – | 22.6%
